Assay outcomes as filed in PubChem.
An excerpt weighted towards active compounds, which were near 19% of everything screened.
DT40 TDP1 no CPT: qHTS for Inhibitors of human tyrosyl-DNA phosphodiesterase 1 (TDP1): qHTS in cells in absence of CPT | DT40 Tdp1-/- hTDP1 cells, no CPT, ATP luminescence, 48 h | Potency, µM (top dose mostly 46.2 µM), without a hit: at the top dose activity change, negative = growth inhibition, actives largely listed as inhibitors | hit rate 15% among 420,000; also: potency is read from the fitted curve at half-maximal effect; % is scaled to controls: 0 for no effect and ±100 for the full control effect; nearly all actives have a fitted effect of over 55% in size
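Readout: luminescence from CellTiter-Glo after 30 min in the dark at RT. Cells: DT40 Tdp1-/- with stable hTDP1, 400/well. Exposure: compounds alone, ≥48 hr, 37 °C.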
ASM inhibitor: blocks human secretory acid sphingomyelinase. placental ASM, HMU-PC fluorogenic substrate, 60 min. Potency, µM (series often up to 57.5 µM), inactives show at the highest dose activity change, negative = inhibition, usual class: inhibitors. hit rate 0.006% among 340,000; also: potency is read from the fitted curve at half-maximal effect
Target sequence (P17405 47-631 limits assumed): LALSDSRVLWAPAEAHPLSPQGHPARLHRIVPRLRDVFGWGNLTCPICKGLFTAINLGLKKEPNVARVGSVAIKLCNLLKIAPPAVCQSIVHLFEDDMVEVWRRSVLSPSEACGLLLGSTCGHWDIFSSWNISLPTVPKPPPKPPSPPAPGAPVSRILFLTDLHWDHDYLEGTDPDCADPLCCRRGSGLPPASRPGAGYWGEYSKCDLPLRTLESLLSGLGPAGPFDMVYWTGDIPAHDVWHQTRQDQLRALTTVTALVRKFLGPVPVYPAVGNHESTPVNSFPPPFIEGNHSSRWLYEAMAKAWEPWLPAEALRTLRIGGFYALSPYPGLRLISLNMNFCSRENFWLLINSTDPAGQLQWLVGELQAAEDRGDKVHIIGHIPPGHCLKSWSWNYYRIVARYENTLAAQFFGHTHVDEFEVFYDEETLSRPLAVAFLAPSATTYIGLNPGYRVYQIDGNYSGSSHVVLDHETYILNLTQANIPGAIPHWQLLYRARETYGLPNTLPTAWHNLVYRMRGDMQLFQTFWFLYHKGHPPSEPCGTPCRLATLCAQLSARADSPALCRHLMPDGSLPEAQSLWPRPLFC
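qHTS format. ASM enzyme prepared from human placenta hydrolyses the fluorogenic substrate HMU-PC0 (9 uM final) over 60 min at 37 °C after a 10 min compound preincubation.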
TGFb SMAD3 inh: inhibitors of TGF-b signaling; hit rate 1.2% among 410,000; HepG2 CAGA-GFP TGF-b/SMAD3 reporter, GFP fluorescence, 18 h; TGF-beta stimulated, 500 pg/mL final; Potency, µM (titrated, usually from 46.1 µM), inactives show at the highest dose activity, negative = inhibition, usual class: inhibitors; also: potency is read from the fitted curve at half-maximal effect; % is scaled to controls: 0 for no effect and ±100 for the full control effect; nearly all actives have a fitted effect of over 65% in size
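HEPG2 CAGA-GFP cells (1000/well, DMEM with 1% FBS) were pre-incubated 2 h at 37 degrees C, given compound by pin tool, then stimulated with TGF-beta at 500 pg/mL final for 18 h before per-cell GFP fluorescence imaging.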
TDP1 cell CPT: growth inhibition of DT40 Tdp1-/-;hTDP1 cells with camptothecin (screen for TDP1 inhibitors). chicken DT40 Tdp1-/-;hTDP1 cells + 20 nM CPT, ATP luminescence, 48 h. Potency, µM (top dose mostly 46.2 µM), inactives show at the highest dose activity change, negative = growth inhibition, usual class: inhibitors. hit rate 12% among 420,000. AID 686979; also: potency is read from the fitted curve at half-maximal effect; % is scaled to controls: 0 for no effect and ±100 for the full control effect; nearly all actives have a fitted effect of over 55% in size
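Chicken DT40 Tdp1-/- cells complemented with human TDP1, 400 cells/well, exposed to compounds plus 20 nM camptothecin for at least 48 h at 37 C; viability read as ATP content by CellTiter-Glo luminescence.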
IL1B secr inh: inflammasome signaling inhibition, IL-1 beta readout; hit rate 4.7% among 360,000; AID 743279; THP-1 LPS/ATP IL-1B secretion, AlphaLISA, 16 h; active compounds read low; activity change, % at 57.5 µM; in the data active = activity change below about -50%; inconclusive = mostly about -30% to -49%; also: % is scaled to controls: 0 for no effect and ±100 for the full control effect
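Secreted IL-1B measured by AlphaLISA bead assay after 16 h compound exposure of THP-1 cells; compounds (final up to 57.5 uM) added 1 h before LPS (250 ng/mL) and ATP (1.25 mM) stimulation; lower signal means less secretion.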
HepG2 tox: HepG2 cytotoxicity, counter-screen for TGF-b inhibitors; Potency, µM (top dose mostly 46.1 µM), for inactives: top-dose activity change, negative = cytotoxicity, hits mostly cytotoxic; AID 588856; HepG2 CAGA-GFP viability, ATP luminescence, 18 h; hit rate 0.76% among 410,000; also: potency is read from the fitted curve at half-maximal effect
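HepG2 CAGA-GFP cells (1000/well, DMEM with 1% FBS) received compound, then TGF-beta at 500 pg/mL final, and were incubated 18 hours at 37 degrees C. Viability was read by CellTiter-Glo luminescence. Media-only wells were set as complete cell-killing and DMSO as no toxicity.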
* hit, by the source's call; ? = inconclusive; . = no result given; ! = repeats disagree; [ ] = dose if it differs, or a comment. Unless noted, calls follow the shape of the dose curve; as a rule, active = well fitted curve in the direction sought with a large enough effect; inconclusive = small, poorly fitted or top-dose-only effect, or another doubt; inactive = no such curve, though single readings can be large; an effect the other way counts as inactive or inconclusive.

SMILES	DT40 TDP1 no CPT	ASM inhibitor	TGFb SMAD3 inh	TDP1 cell CPT	IL1B secr inh	HepG2 tox
CCCN(CC(=O)Nc1ccccc1C)C(=O)C1CCN(c2ncnc3sc(C)c(C)c23)CC1	10µM*	-3%	?	21µM*	-14	-14%
CCC1CN(CC(=O)NC(c2ccccn2)C(F)(F)F)Cc2cc(OC)ccc2O1 (stereo not given)	-19%	.	.	-5%[9.04 µM]	.	.
O=C1C(O)CC2c3ccccc3CC3(CCCC3)N12 (stereo not given)	-20%	0%	25%	?	15	3%
O=C(O)c1cc(O)c2c(c1)C(=O)c1cc(O)cc(O)c1C2=O	15µM*!	7%	-4%	13µM*!	-24	2%
CCn1c(SCC(=O)c2c[nH]c3ccccc23)nc2cc(S(=O)(=O)N3CCOCC3)ccc21	21µM*	-23%	-35%	15µM*	-6	-2%
CC(C)(C)OC(=O)N1CCC(c2c(C(=O)NCCc3ccsc3)cnn2-c2ccccc2Cl)CC1	?	.	0%	?	.	-27%
Cn1c(=O)cc(SCC(=O)N2CCN(c3ccccc3)CC2)c2ccccc21	?	-9%	47%	16µM*	-10	-1%
COc1ccc(N2C(=O)[C@H]3CCC=C[C@H]3[C@@H]2c2ccccc2Br)cc1	?	-6%	?	?	9	-34%
O=c1oc2ccccc2c2c1C(c1ccc(Cl)cc1)Nc1ccc3ccccc3c1-2 (stereo not given)	?	417%	-3%	?	17	4%
Clc1cccc(C2Nc3cccc4cccc(c34)N2)c1	10µM*	-8%	15%	5.2µM*	-23	1%
CC(=O)Oc1ccc2c(c1)O/C(=C\c1ccncc1)C2=O	-23%	-8%	24%	?	?	-6%
COc1ccc(CN2COc3ccc4c(-c5ccccc5)cc(=O)oc4c3C2)cc1	16µM*	.	-1%	?	.	5%
Cc1c(N2CCCC2)cc2c(c1N)C(C)(C)CC2(C)C	-27%	0%	12%	-21%	21	1%
C[C@@H]1CCCCO[C@H](CN(C)C(=O)Nc2cccc3ccccc23)[C@@H](C)CN([C@H](C)CO)C(=O)c2cc(N(C)C)ccc2O1	9.2µM*	.	-7%	15µM*	6	-2%
COc1ccc(-c2nc(NC(=O)CCNC(=O)c3ccco3)sc2C)cc1	18µM*	-2%	?	23µM*	-2	-19%
CCOC(=O)C1CCCN(c2c(C(=O)c3ccccc3)cnc3ccc(OC)cc23)C1 (stereo not given)	21µM*	-2%	-23%	15µM*	15	-24%
CN1c2cccc3cccc(c23)N(C)C1c1cccs1	-14%	-2%	-6%	-4%	2	-12%
COC(=O)c1c(N2C(=O)[C@H]3[C@@H](C2=O)[C@]2(C(=O)Nc4c(C)cccc42)N2CCC[C@@H]32)sc(C)c1C	10µM*	3%	8%	21µM*	-25	-42%
Cc1cccc(S(=O)(=O)N(C)C[C@H]2OCc3cn(nn3)CCCC(=O)N([C@@H](C)CO)C[C@@H]2C)c1	-2%	.	15%	-15%	31	4%
CCOC(=O)NC(=O)/C(C#N)=N\Nc1cccc(Cl)c1	21µM*	-11%	-18%	23µM*	3	-30%
CN(C)S(=O)(=O)c1ccc2c(c1)N(CC(=O)N1CCC(C(N)=O)CC1)CCS2	.	.	2%	.	.	-2%
O=C(/C=C/NNC(=O)c1ccccc1)c1ccc([N+](=O)[O-])cc1	9.2µM*	-9%	?	6.5µM*	129	-49%
CC1CCN(S(=O)(=O)c2ccc3c(c2)CCC(=O)N3CC(=O)Nc2cccc(C#N)c2)CC1	?	.	?	?	.	-14%
COC(=O)[C@]1(C)N[C@H](CN(C)C(=O)Nc2ccc(Cl)cc2)[C@@H]2C(=O)N(C)C(=O)[C@@H]21	-9%	0%	-2%	13%	7	-1%
CCCCN1C(=O)C(O)(CC(=O)c2ccco2)c2cc(Br)ccc21 (stereo not given)	4.1µM*	-1%	-26%	2.6µM*	81	-21%
SMILES	DT40 TDP1 no CPT	ASM inhibitor	TGFb SMAD3 inh	TDP1 cell CPT	IL1B secr inh	HepG2 tox
c1ccc(OCc2nn3c(Cn4cnc5ccccc54)nnc3s2)cc1	?	-14%	3%	16µM*	17	0%
CCCCOc1ccc(C(=O)Nc2ccc3c(c2)CCCN3C(=O)c2cccs2)cc1	5.2µM*	.	-11%	5.8µM*	.	-43%
COc1ccc(OC)c(-n2c(SCC(C)=O)nnc2-c2cccc(S(=O)(=O)N(C)C)c2)c1	-18%	4%	2%	-15%	18	-8%
CC/C(=C\c1ccc(N(C)C)cc1)c1ccncc1	?	34%	?	23µM*	-64*	-32%
COc1ccc(-n2nnnc2C(C2CC2)N2CCN(C/C=C/c3ccccc3)CC2)cc1 (stereo not given)	?	.	?	?	-9	-19%
Cc1onc(-c2c(Cl)cccc2Cl)c1/C(N)=N/OC(=O)C1CC1	-23%	4%	3%	-3%	8	-13%
Cc1ccc(C(=O)NC2c3ccccc3-c3ccccc32)cc1	3.7µM*	0%	4%	2.9µM*	14	10%
O=C(c1ccc(F)cc1)N1CCN(c2ncccn2)CC1	-6%	0%	-20%	7%	11	-25%
COc1cc(NC(=O)Cn2c(=O)n(Cc3ccccc3)c(=O)c3oc4ccccc4c32)cc(OC)c1	-12%	.	3%	-4%	.	3%
COC(=O)C(C(=O)OC)c1ccccc1NS(=O)(=O)c1ccc(C)cc1	20%	.	.	-6%	63	.
CCOc1ccc(NC(=O)C(C)n2c(=O)cc(-c3ccccc3)c3c(C)nn(C)c32)cc1 (stereo not given)	-7%	.	-13%	-5%	.	-2%
CC(c1nccs1)N(C)C(=O)CCc1nnc(-c2ccc(-c3ccccc3)cc2)o1 (stereo not given)	-85%	-2%	?	15µM*	?	-37%
O=C(Cc1ccc([N+](=O)[O-])cc1)Nc1ccc2c(c1)CCC2	-5%	-4%	6%	-6%	-8	-3%
COC1=C(Nc2ccc(O)cc2)C(=O)c2ccccc2C1=O	?	-4%	?	4.1µM*	-64*	-84%
Cc1ccc2[nH]c(CSc3nnc(NC(=O)COc4ccccc4F)s3)cc(=O)c2c1	?	.	?	?	.	-10%
COc1cccc(CN2C(=O)NC(C)(C3CCN(Cc4cnn(C)c4C)CC3)C2=O)c1OC (stereo not given)	0%	.	.	4%	.	.
